Test results as given in PubChem BioAssay (NCI).
Where “and” joins values, the source holds several entries; their conditions need not be identical. Equal values may be shown once. The panel holds about 83,000 compounds, 20% with a hit somewhere; the sample as a whole holds those more often.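 96-well plates, one dose, 48 hours. Percent growth reported; active if below 10.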 Calls of active or inactive are those of the source.

How the values were obtained:
Experiment in all cases: NCI-60 one-dose screen, 48 h (100 = growth as untreated, 0 = no growth, -100 = all killed)
Conditions in all cases: 10 µM unless noted
[1] = test system: SK-MEL-2 melanoma
[2] = test system: EKVX NSCLC
[3] = test system: SN12C renal
[4] = test system: TK-10 renal
[5] = test system: ACHN renal
[6] = test system: CAKI-1 renal
[7] = test system: A498 renal
[8] = test system: CCRF-CEM leukemia
[9] = test system: MOLT-4 leukemia
[10] = test system: SR leukemia
[11] = test system: RPMI-8226 leukemia
[12] = test system: OVCAR-8 ovarian
[13] = test system: OVCAR-5 ovarian
[14] = test system: OVCAR-4 ovarian
[15] = test system: SK-OV-3 ovarian
[16] = test system: IGROV1 ovarian
[17] = test system: OVCAR-3 ovarian
[18] = test system: HS 578T breast
[19] = test system: NCI/ADR-RES ovarian
[20] = test system: UO-31 renal

Structure (SMILES)	growth [1]	growth [2]	growth [3]	growth [4]	growth [5]	growth [6]	growth [7]	growth [8]	growth [9]	growth [10]	growth [11]	growth [12]	growth [13]	growth [14]	growth [15]	growth [16]	growth [17]	growth [18]	growth [19]	growth [20]
Cc1cccc(/C=C\C(=O)c2ccccc2)c1	100% (inactive) and 103% (inactive)	97.8% (inactive) and 101% (inactive)	89.7% (inactive) and 102% (inactive)	86.9% (inactive) and 96.3% (inactive)	124% (inactive) and 110% (inactive)	92.8% (inactive) and 95.1% (inactive)	95.2% (inactive) and 68.2% (inactive)	78.9% (inactive) and 64.5% (inactive)	91.5% (inactive) and 49.1% (inactive)	42.8% (inactive) and -0.91% (active)	26% (inactive)	93.9% (inactive) and 101% (inactive)	104% (inactive) and 103% (inactive)	93.3% (inactive) and 113% (inactive)	101% (inactive)	91.6% (inactive)	98.8% (inactive) and 101% (inactive)	112% (inactive) and 104% (inactive)	97% (inactive) and 101% (inactive)	–
CC1CCCC(=O)O1 (centres undefined)	103% (inactive) and 107% (inactive)	102% (inactive)	111% (inactive)	–	99.2% (inactive) and 100% (inactive)	95.7% (inactive) and 102% (inactive)	110% (inactive) and 97.8% (inactive)	111% (inactive)	99.5% (inactive) and 106% (inactive)	104% (inactive)	96.7% (inactive) and 94.7% (inactive)	110% (inactive) and 95.2% (inactive)	101% (inactive)	96% (inactive) and 104% (inactive)	98% (inactive) and 110% (inactive)	96% (inactive) and 99.9% (inactive)	103% (inactive) and 115% (inactive)	110% (inactive) and 105% (inactive)	103% (inactive) and 99.8% (inactive)	92.8% (inactive) and 76.7% (inactive)
CCOC(=O)C(C(=O)OCC)C(c1ccccc1)N1CCN(c2ccccc2)CC1 (centres undefined)	105% (inactive) and 100% (inactive)	107% (inactive) and 103% (inactive)	98.2% (inactive) and 110% (inactive)	98.1% (inactive) and 113% (inactive)	105% (inactive)	112% (inactive) and 98.1% (inactive)	–	–	103% (inactive) and 99.1% (inactive)	97.9% (inactive) and 101% (inactive)	102% (inactive) and 103% (inactive)	101% (inactive) and 90.3% (inactive)	112% (inactive) and 111% (inactive)	102% (inactive) and 113% (inactive)	–	107% (inactive)	123% (inactive) and 120% (inactive)	103% (inactive) and 104% (inactive)	107% (inactive)	73.8% (inactive) and 78.9% (inactive)
C/C(=N\NC(=O)c1ccncc1)c1ccccc1O	75.3% (inactive) and 18.8% (inactive)	16.5% (inactive) and 31.5% (inactive)	45.9% (inactive) and 46.9% (inactive)	34.7% (inactive) and 37.4% (inactive)	26.3% (inactive) and 26.5% (inactive)	10.4% (inactive)	–	–	7.82% (active) and 10.7% (inactive)	17.7% (inactive) and 16% (inactive)	38.2% (inactive)	37.1% (inactive) and 10.9% (inactive)	–	20% (inactive) and 22.5% (inactive)	45.6% (inactive) and 38.4% (inactive)	32.1% (inactive) and 19.1% (inactive)	20.3% (inactive) and 12.6% (inactive)	76.1% (inactive)	18% (inactive) and 16.9% (inactive)	31.3% (inactive) and 20.6% (inactive)
CCNC(=O)Nc1ccc(-c2nc3c(c(N4CCOC[C@@H]4C)n2)CCN(C2COC2)C3)cc1	41.7% (inactive)	46.8% (inactive) and 17.4% (inactive)	36.1% (inactive) and 14.7% (inactive)	44.4% (inactive) and -22.3% (active)	34.6% (inactive) and 7.24% (active)	67.1% (inactive) and 0.578% (active)	-24.1% (active) and -36.2% (active)	–	52.2% (inactive) and 8.79% (active)	47.9% (inactive) and 11.8% (inactive)	23.3% (inactive) and 6.21% (active)	48% (inactive) and 0.436% (active)	46.7% (inactive) and 23.1% (inactive)	23.1% (inactive) and -13% (active)	13.9% (inactive) and -35% (active)	15.2% (inactive) and -12.9% (active)	40.4% (inactive) and 16% (inactive)	1.21% (active)	90.4% (inactive) and 12.4% (inactive)	–
CNC(=O)c1cc(Oc2ccc(NC(=O)Nc3ccc(Cl)c(C(F)(F)F)c3)cc2)ccn1	-42.9% (active)	4.85% (active) and -2.85% (active)	6.54% (active) and -7.24% (active)	–	5.96% (active) and 0% (active)	7.37% (active) and -32.6% (active)	-73.7% (active) and -21.1% (active)	12% (inactive) and 18.6% (inactive)	-1.28% (active) and 25.8% (inactive)	-8.61% (active) and 23.9% (inactive)	-11.5% (active) and -19.3% (active)	5.3% (active) and -16.5% (active)	16.6% (inactive) and 15.4% (inactive)	26.2% (inactive) and 25.2% (inactive)	-20.9% (active) and 12.5% (inactive)	-24.8% (active) and -70.7% (active)	18.9% (inactive) and 3.16% (active)	-8.13% (active)	-10.9% (active) and -12.5% (active)	-28.5% (active) and -81.1% (active)
CN(C)CCCN1c2ccccc2Sc2ccc(Cl)cc21	77.6% (inactive) and 107% (inactive) and 112% (inactive)	91.6% (inactive) and 147% (inactive)	66.7% (inactive) and 117% (inactive) and 78.8% (inactive)	–	44.8% (inactive) and 108% (inactive) and 68.7% (inactive)	75.1% (inactive) and 257% (inactive) and 52.5% (inactive)	105% (inactive) and 120% (inactive) and 108% (inactive)	73.6% (inactive) and 98.7% (inactive)	69.7% (inactive) and 102% (inactive) and 83.3% (inactive)	67.9% (inactive) and 105% (inactive) and 62.2% (inactive)	71% (inactive) and 97.9% (inactive) and 103% (inactive)	85.6% (inactive) and 93% (inactive) and 94.2% (inactive)	90.8% (inactive) and 113% (inactive) and 95.6% (inactive)	83.3% (inactive) and 113% (inactive) and 85.9% (inactive)	24.1% (inactive) and 76.5% (inactive)	69.7% (inactive) and 63.4% (inactive)	84.2% (inactive) and 112% (inactive) and 83.4% (inactive)	90.3% (inactive) and 90.2% (inactive) and 89.1% (inactive)	85% (inactive) and 109% (inactive) and 89.5% (inactive)	54.4% (inactive) and 89.3% (inactive) and 50.3% (inactive)
Nc1n[nH]c(=S)n1-c1ccc(Cl)cc1	99.9% (inactive)	106% (inactive)	100% (inactive)	92.6% (inactive)	103% (inactive)	119% (inactive)	–	96.7% (inactive)	–	96.6% (inactive)	80.8% (inactive)	100% (inactive)	98.6% (inactive)	99.5% (inactive)	102% (inactive)	110% (inactive)	100% (inactive)	100% (inactive)	100% (inactive)	89% (inactive)
CCN(CC)CCCC(C)N(Cc1ccccc1)CC(O)c1ccc(Cl)cc1 (centres undefined)	105% (inactive) and 103% (inactive)	106% (inactive) and 96.2% (inactive)	100% (inactive) and 104% (inactive)	91.8% (inactive) and 90.4% (inactive)	117% (inactive) and 103% (inactive)	109% (inactive)	91% (inactive) and 116% (inactive)	–	107% (inactive) and 103% (inactive)	119% (inactive) and 98.1% (inactive)	99.9% (inactive) and 96.7% (inactive)	105% (inactive) and 102% (inactive)	91.2% (inactive)	116% (inactive) and 112% (inactive)	94.4% (inactive) and 102% (inactive)	113% (inactive) and 101% (inactive)	109% (inactive) and 100% (inactive)	93.8% (inactive) and 111% (inactive)	108% (inactive) and 98.3% (inactive)	–
